The source of these data is PubChem BioAssay (NCATS).

Assay [1] has as its target Voltage-gated inwardly rectifying potassium channel KCNH2 (Homo sapiens) (UniProt Q12809). As to the kind of experiment: qHTS Assay for Small Molecule Inhibitors of the Human hERG Channel Activity (AID 588834).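 Note: lower thallium flux fluorescence means stronger hERG block; nearly all actives have a fitted effect of over 50% in size.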 Note: potency is the fitted concentration of half-maximal effect. The method, boiled down: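 hERG block measured as reduced thallium-dye (FluxOR) fluorescence after stimulation buffer addition, read over 2 min. Cells were hERG-BacMam-transduced U2OS exposed to compound ~10 min […]; concentration-response fitted with Hill equation for AC50.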
In general terms: In qHTS, concentration-response curves come from the screen itself.

For assay [2], the target named is Luciferin 4-monooxygenase (Photinus pyralis) (UniProt P08659). As to the kind of experiment: Biochemical firefly luciferase enzyme assay for NPC (AID 624030).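 Note: purified P. pyralis luciferase at 10 nM with luciferin and ATP substrate; series mostly up to about 59 µM; nearly all actives have a fitted effect of over 70% in size.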 Put shortly:
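Counter-screen for direct inhibition of the luciferase enzyme by approved-drug library compounds, run at 10 nM enzyme in 50 mM Tris acetate (final). Luminescence was read within 5 min of enzyme-buffer addition and normalized to PTC124 versus DMSO (0%).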

The nature of assay [3]: S16 Schwann cell viability assay (CellTiter-Glo assay) (AID 624031).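 Note: native untransfected S16 rat Schwann cells; series mostly up to about 58 µM; nearly all actives have a fitted effect of over 70% in size.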 The method, boiled down:
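Counter-screen for cytotoxicity: parental S16 rat Schwann cells lacking the PMP22 reporters, treated 24 h with compound, viability from cellular ATP by CellTiter-Glo luminescence, normalized to DMSO (0%) and no-cell wells.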
Background: Cellular ATP, detected with luciferase, serves as a proxy for viable cell number.

Assay [4] can be described thus: S16 Schwann cell PMP22 intronic element firefly luciferase assay (AID 624032). Note: nearly all actives have a fitted effect of over 30% in size. Note: potency is the fitted concentration of half-maximal effect. Put shortly: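 Rat S16 Schwann cells stably carrying a PMP22 intronic element-driven Fluc reporter were seeded overnight, then exposed to compounds for 24 h at 37 °C. Luminescence was normalized to PTC124 (positive control) and DMSO (0% activity).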
Assay [5] concerns the target Glutaminase kidney isoform, mitochondrial (Homo sapiens) (UniProt O94925). As to the kind of experiment: qHTS for Inhibitors of Glutaminase (GLS): LOPAC Validation (AID 624146).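 Note: glutamate product detected by oxidase and peroxidase coupled Amplex red fluorescence gain; series mostly up to about 46 µM; nearly all actives have a fitted effect of over 60% in size.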 Put shortly:
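Two-point fluorescence kinetic (t0, 30 min RT) for hKGA; glutamate detected via glutamate oxidase–HRP–Amplex Red. Substrate: 1 mM L-glutamine solution; buffer 45 mM KH2PO4, pH 8.2.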

Assay [6] is described as follows: qHTS of Trypanosoma Brucei Inhibitors: LOPAC Validation (AID 624147). The text has this:
Members of the Trypanosomatidae family of parasitic protozoans cause a spectrum of diseases throughout the tropical and subtropical world. Sleeping sickness, caused by two subspecies of Trypanosoma brucei, is endemic to areas of sub-Saharan Africa, while Chagas' disease, a manifestation of Trypanosoma cruzi infection, is prevalent throughout Central and South America. In addition, many species of Leishmania are responsible for a range of cutaneous and visceral diseases, causing ulcers, destructive lesions and kalaazar, a lethal infection of the viscera. These diseases cause severe public health and economic burdens on populations that are often already caught in a tragic cycle of poverty, poor nutrition and disease. Collectively, parasites of the trypanosomatid family infect 30 million people worldwide (~500 million live in endemic areas), and account for ~130K deaths annually. Existing treatments have developed little in the past 50 years, and suffer from toxicity, poor efficacy and resistance; the goal of this project is to develop lead drugs that will be suitable for entry into pre-clinical trials.
Glycolysis in axenically cultured T. cruzi, representing the intracellular pathogenic stage, is also essential for these parasites. {Engel, 1987} This project aims to discover and optimize selective inhibitors of the glycolytic enzyme pyruvate kinase (PYK) from Trypanosoma brucei, the parasite that causes sleeping sickness. […]
2 uL of TbPYK/substrate buffer (columns 1-3, 5-48) are dispensed into Greiner white solid bottom 1536-well assay plates; column 4 receives only TEA buffer as 0x TbPYK controls. […] Kinase-Glo Plus reagent is added (3 uL) and plates incubated for 10 minutes, before being transferred to a ViewLux high-throughput CCD imager (PerkinElmer) wherein single end-point measurements of luminescence are acquired using a clear filter. […]

Each structure is given as a SMILES string. Records with an inconclusive call do not appear. Where a structure was tested more than once in an assay, its records may differ in their call. The source made the active and inactive calls. Calls come from the whole dose curve; as a rule, active = well fitted curve in the direction sought with a large enough effect; inconclusive = small, poorly fitted or top-dose-only effect, or another doubt; inactive = no such curve, though single readings can be large; an effect the other way counts as inactive or inconclusive.

Chain of Luciferin 4-monooxygenase (Photinus pyralis) (P08659 whole entry, looked up): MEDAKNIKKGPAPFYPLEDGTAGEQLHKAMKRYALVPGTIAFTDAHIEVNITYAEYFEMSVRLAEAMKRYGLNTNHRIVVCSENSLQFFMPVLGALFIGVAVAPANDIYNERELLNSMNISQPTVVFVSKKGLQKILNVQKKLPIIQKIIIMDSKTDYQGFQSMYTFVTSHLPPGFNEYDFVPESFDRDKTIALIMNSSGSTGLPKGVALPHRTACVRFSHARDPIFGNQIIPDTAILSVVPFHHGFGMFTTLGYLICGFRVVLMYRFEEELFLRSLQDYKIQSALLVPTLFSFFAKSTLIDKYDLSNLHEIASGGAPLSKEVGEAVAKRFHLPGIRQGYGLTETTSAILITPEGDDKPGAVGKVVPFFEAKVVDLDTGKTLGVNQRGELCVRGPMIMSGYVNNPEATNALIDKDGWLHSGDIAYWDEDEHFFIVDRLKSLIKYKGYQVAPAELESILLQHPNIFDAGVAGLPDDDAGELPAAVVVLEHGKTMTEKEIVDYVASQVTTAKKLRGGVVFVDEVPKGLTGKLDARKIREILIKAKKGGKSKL
Chain of Voltage-gated inwardly rectifying potassium channel KCNH2 (Homo sapiens) (Q12809 whole entry, looked up): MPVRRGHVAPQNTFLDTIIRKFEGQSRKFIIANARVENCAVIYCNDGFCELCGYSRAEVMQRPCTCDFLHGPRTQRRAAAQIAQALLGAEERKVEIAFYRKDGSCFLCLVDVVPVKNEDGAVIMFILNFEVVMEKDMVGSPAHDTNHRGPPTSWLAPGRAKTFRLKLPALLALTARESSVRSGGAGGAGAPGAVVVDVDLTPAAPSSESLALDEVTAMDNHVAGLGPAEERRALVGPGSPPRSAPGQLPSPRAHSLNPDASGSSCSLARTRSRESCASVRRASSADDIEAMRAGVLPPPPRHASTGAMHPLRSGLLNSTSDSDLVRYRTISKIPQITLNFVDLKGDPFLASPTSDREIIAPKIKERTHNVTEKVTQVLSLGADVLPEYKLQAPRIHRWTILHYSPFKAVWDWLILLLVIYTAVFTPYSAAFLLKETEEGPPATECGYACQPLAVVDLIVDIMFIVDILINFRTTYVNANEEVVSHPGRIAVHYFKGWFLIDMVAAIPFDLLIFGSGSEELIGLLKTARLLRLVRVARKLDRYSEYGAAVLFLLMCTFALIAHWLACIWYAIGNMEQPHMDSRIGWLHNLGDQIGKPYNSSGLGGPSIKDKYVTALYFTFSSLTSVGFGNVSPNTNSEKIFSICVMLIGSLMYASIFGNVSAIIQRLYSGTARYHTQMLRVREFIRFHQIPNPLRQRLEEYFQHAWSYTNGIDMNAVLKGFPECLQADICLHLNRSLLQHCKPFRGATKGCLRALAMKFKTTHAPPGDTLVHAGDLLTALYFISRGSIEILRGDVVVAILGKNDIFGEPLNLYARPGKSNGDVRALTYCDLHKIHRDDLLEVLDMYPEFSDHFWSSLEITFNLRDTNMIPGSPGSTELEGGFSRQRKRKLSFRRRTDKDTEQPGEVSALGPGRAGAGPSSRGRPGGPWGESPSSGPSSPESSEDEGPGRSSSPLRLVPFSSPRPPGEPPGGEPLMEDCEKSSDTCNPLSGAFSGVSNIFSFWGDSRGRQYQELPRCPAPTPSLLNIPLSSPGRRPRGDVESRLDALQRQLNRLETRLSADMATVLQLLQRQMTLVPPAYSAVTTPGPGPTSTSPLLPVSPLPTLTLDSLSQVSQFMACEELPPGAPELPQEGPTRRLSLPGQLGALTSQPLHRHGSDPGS
Chain of Glutaminase kidney isoform, mitochondrial (Homo sapiens) (O94925 whole entry, looked up, canonical isoform): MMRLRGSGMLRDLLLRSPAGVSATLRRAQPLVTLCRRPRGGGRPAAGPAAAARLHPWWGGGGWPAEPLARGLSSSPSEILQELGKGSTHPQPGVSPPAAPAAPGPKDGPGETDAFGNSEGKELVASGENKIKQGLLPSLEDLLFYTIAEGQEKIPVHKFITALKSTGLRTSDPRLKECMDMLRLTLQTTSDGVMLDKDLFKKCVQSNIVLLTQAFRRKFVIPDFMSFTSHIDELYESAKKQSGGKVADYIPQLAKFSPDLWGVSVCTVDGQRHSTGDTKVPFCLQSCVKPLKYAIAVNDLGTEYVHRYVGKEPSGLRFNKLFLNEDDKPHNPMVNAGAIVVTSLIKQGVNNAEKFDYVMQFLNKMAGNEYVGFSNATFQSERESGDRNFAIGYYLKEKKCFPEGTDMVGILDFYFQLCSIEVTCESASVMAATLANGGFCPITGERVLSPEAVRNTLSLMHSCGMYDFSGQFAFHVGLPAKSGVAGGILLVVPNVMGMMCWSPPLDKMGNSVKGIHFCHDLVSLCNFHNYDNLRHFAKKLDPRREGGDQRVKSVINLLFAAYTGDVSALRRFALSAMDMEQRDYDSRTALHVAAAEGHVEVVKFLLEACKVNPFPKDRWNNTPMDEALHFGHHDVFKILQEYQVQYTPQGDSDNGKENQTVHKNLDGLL

Take `NCc1cccnc1`: the Potency entry in assay [1], in assay [2] and in assay [3] was “inactive” in each case.

For `OC(O)C(Cl)(Cl)Cl`, the Potency result in assay [1], in assay [2] and in assay [3] was “inactive” each time.

As to `CCS(=O)(=O)C(C)(C)S(=O)(=O)CC`, the Potency entry in assay [1], in assay [2] and in assay [3] was “inactive” throughout.

As for `CN1C[C@@H](NS(=O)(=O)N(C)C)C[C@@H]2c3cccc4c3c(cn4C)C[C@H]21`, the Potency result in assay [1] and in assay [2] was “inactive” each time.

On to `O=C(CCCN1CCC(n2c(=O)[nH]c3ccccc32)CC1)c1ccc(F)cc1`, for which the Potency in assay [1] is 0.355 µM (active). In addition, the Potency entry in assay [2] and in assay [3] was “inactive” throughout.

On to `c1ccc2nc(N3CCNCC3)ccc2c1`, for which the Potency result in assay [1], in assay [2] and in assay [3] was “inactive” each time.

Consider `C[C@@H]1O[C@@H](O[C@@H]2C=C3CC[C@@H]4[C@H](CC[C@]5(C)[C@@H](c6ccc(=O)oc6)CC[C@]45O)[C@@]3(C)CC2)[C@H](O)[C@H](O)[C@H]1O`, for which the Potency result in assay [1] is “inactive”.

In the case of `ClC1=C(Cl)C2(Cl)C(CBr)CC1(Cl)C2(Cl)Cl` (stereo unspecified), the Potency in assay [1] was 22.4 µM (active). Further, the Potency result in assay [2] and in assay [3] was “inactive” in each case.

`CC(C)(O)C(Cl)(Cl)Cl`: the Potency result in assay [1], in assay [2] and in assay [3] was “inactive” in each case.

Take `C[N+](C)(C)CCOC(=O)C(O)(c1ccccc1)c1ccccc1`: the Potency result in assay [1], in assay [2], in assay [3] and in assay [4] was “inactive” each time.

For the compound `C#C[C@]1(O)C=C[C@H]2[C@@H]3CCC4=CC(=O)CC[C@@H]4[C@H]3CC[C@@]21CC`, in assay [1], the Potency result is “inactive”.

`CN(C)c1ccc(C(=C2C=CC(=[N+](C)C)C=C2)c2ccccc2)cc1`: the Potency result in assay [1] is “inactive”.

On to `O=C(O)CNC(=O)c1ccccc1I`, for which the Potency entry in assay [2] was “inactive”.

Turning to `COC(=O)C1=CCCN(C)C1`, the Potency entry in assay [1], in assay [2] and in assay [3] was “inactive” each time. Besides, the outcome in assay [5] and in assay [6] was inactive.

On to `Oc1ccc2[nH]cc(CCCCN3CC=C(c4ccccc4)CC3)c2c1`, for which the Potency in assay [1] is 1.26 µM (active); in assay [4] it was 9.07 µM (active). The Potency entry in assay [2] and in assay [3] was “inactive” each time.

`CCc1cc(OC)c(C[C@H](C)N)cc1OC`: in assay [2], the Potency entry is “inactive”.

Consider `CCN(Cc1ccc(Cl)nc1)/C(=C/[N+](=O)[O-])NC`, for which the Potency result in assay [1], in assay [2], in assay [3] and in assay [4] was “inactive” each time.

Consider `CC[C@H]1C[C@H]2[C@@H]3CCC4=CC(=O)CC[C@@H]4[C@H]3CC[C@]2(C)[C@H]1O`, for which, in assay [2], the Potency result was “inactive”.

Regarding `CCN(CC)Cc1nccn1-c1ccc([N+](=O)[O-])cc1C(=O)c1ccccc1Cl`, the Potency entry in assay [2] is “inactive”.

On to `CCN(CC)CCOC(=O)C(C)(c1ccccc1)c1ccccc1`, for which the Potency in assay [1] is 3.55 µM (active). Further, the Potency result in assay [2], in assay [3] and in assay [4] was “inactive” in each case.

Consider `COc1ccc(C(=O)N2CCCC2=O)cc1`, for which the Potency result in assay [1], in assay [2] and in assay [3] was “inactive” throughout. In assay [5], the outcome was inactive.

For `CNC(C)Cc1ccccc1OC` (stereo unspecified), in assay [2], the Potency entry is “inactive”.

As for `CC[C@H](O)C(C[C@H](C)N(C)C)(c1ccccc1)c1ccccc1`, the Potency entry in assay [2] was “inactive”.

As to `CN1C(=O)CN=C(c2ccccc2)c2cc([N+](=O)[O-])ccc21`, the Potency result in assay [1], in assay [2], in assay [3] and in assay [4] was “inactive” each time.
